Compound activity deposited in PubChem BioAssay by several laboratories.
CYP2C19 inh – inhibitors of human CYP2C19 | P33261 | CYP2C19 Supersomes, luciferin-H EGE luminescence, 30 min | inhibition, % at 5 µM | 21% of 96,000 active;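 active = CYP2C19 inhibition above a set limit at 5 µM in the primary screen, cut at about 50% in these data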
CYP2C19 activ – increases human CYP2C19 enzyme activity | P33261 | recombinant CYP2C19, luciferin-H EGE luminescence; hits give high values; 0 = fully inhibited enzyme, 1 = untreated enzyme | activation factor at 5 µM | 96,000 tested, under 10 active | AID 1025;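 active = activation factor of at least 2 at 5 µM in the primary screen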
sEH activator – activators of human soluble epoxide hydrolase | purified human sEH enzymatic activity, activator screen | P34913 | 0.04% of 91,000 active | activation, % at 2 µM; in the data active = activation above about 37%
CYP2C9 activ – activators of human CYP2C9. P11712. recombinant CYP2C9, luciferin-H conversion, luminescence; hits give high values; factor 1 = untreated enzyme, 0 = blocked. activation factor at 5 µM. 1.4% of 96,000 active;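 active = activation factor of 2 or more for CYP2C9 at a 5 µM dose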
Target sequence (P11712 whole entry, looked up): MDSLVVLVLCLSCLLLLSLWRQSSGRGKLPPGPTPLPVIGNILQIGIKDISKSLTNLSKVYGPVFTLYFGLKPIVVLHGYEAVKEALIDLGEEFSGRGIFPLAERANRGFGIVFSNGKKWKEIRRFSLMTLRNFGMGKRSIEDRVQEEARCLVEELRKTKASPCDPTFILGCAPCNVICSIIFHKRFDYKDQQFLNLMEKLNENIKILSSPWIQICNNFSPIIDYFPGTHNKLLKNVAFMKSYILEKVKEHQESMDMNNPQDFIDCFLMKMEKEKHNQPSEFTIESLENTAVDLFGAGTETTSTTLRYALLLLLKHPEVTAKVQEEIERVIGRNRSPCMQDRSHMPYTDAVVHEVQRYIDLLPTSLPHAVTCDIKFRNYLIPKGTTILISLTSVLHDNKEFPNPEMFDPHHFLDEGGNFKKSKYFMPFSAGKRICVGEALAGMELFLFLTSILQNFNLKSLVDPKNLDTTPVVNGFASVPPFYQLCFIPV
CYP2C9 inh – human CYP2C9 inhibition. P11712. CYP2C9 Supersomes, luciferin-H conversion, luminescence. inhibition, % at 5 µM. 20% of 96,000 active. AID 777;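 active = blocking of liver enzyme CYP2C9 beyond about 50% at 5 µM, limit read from the data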
sEH inhibitor – soluble epoxide hydrolase (human) inhibition. AID 707. recombinant human sEH enzymatic activity assay. 0.34% of 91,000 active. inhibition, % at 2 µM. P34913; in the data active = inhibition above about 80%
Of the large screens only hits and unclear results are named; the others gave an inactive call. Sampled rows, rich in hits. Any-hit rate of the full collection: about 27%.

CCCCC(c1nnnn1C1CCCC1)N1CCN(C(=O)c2ccco2)CC1 (stereo not drawn)	CYP2C19 inh 73, CYP2C9 inh 69
Cc1ccc(NC(=O)CCn2cccc2)cc1	CYP2C19 inh 91.6
Cc1ccc(S(=O)(=O)c2nc(Nc3nccs3)sc2Cl)cc1	CYP2C19 inh 67.9, CYP2C9 inh 60.4
O=C(c1ncc[nH]1)c1ccccc1C(=O)N1CCOCC1	none
c1cnc(NC2CCCCCC2)nc1	none
Nc1nc(NC(=O)Cc2ccccc2)nn1-c1ccccc1	none (no result: sEH activator, sEH inhibitor)
O=C(NCc1ccco1)c1ccc(S(=O)(=O)N2CCCc3ccccc32)cc1	CYP2C19 inh 67, CYP2C9 inh 76
O=[N+]([O-])c1ccc(N2CCC(=NOCc3ccc(Cl)cc3)CC2)cc1	none (no result: sEH activator, sEH inhibitor)
COc1ccc(C(=O)OC(C(=O)c2ccc(C)cc2)c2ccccc2)cc1 (stereo not drawn)	CYP2C9 inh 57
Cc1ccc(/C(O)=C2/C(=O)C(=O)N(CCN3CCOCC3)C2c2cccs2)cc1 (stereo not drawn)	none
Cc1ccc(SCc2nc3ccccc3n2CC(=O)Nc2c(C)cccc2C)cc1	none
CC1(C)NC(=O)N(CC(O)COc2ccc(-c3ccc(C#N)cc3)cc2)C1=O (stereo not drawn)	none (no result: sEH activator, sEH inhibitor)
Cc1ccc(S(=O)(=O)N/N=C/c2ccc(OS(=O)(=O)c3ccc(C)c([N+](=O)[O-])c3)cc2)cc1	CYP2C9 inh 91
CCn1c(/N=C/c2c[nH]c3ccccc23)nc2ccccc21	CYP2C19 inh 61, CYP2C9 inh 90
O=S(=O)(NCCC1=CCCCC1)c1cccc(S(=O)(=O)N2CCOCC2)c1	CYP2C19 inh 76, CYP2C9 inh 75
CCOC(=O)N1CCC(n2c(=S)[nH]c3ccccc3c2=O)CC1	CYP2C9 inh 81.1
COc1ccccc1OCCSc1nnnn1-c1ccc(C)cc1	CYP2C19 inh 99
COc1cc(OC)c(C(=O)Nc2ncn[nH]2)cc1OC	none (no result: CYP2C19 inh, CYP2C19 activ, CYP2C9 activ, CYP2C9 inh)
COC(=O)c1ccc(NC(=O)c2ccccc2N(C)S(=O)(=O)c2ccccc2)cc1	none
CCOC(=O)C1CCCN(CCC(=O)Nc2ccc3c(c2)CCC3)C1 (stereo not drawn)	none
O=C(Nc1nnc(C23CC4CC(CC(C4)C2)C3)s1)c1ccco1	none
Oc1c(Br)cc(C2N=C(c3ccccc3)NO2)cc1Br (stereo not drawn)	none
c1ccc(-c2nn3c(C4CCCCC4)nnc3s2)nc1	CYP2C19 inh 69.9, CYP2C9 inh 59.3
C(=N\N(c1ccccc1)c1ccccc1)/c1ccc2c(c1)OCO2	CYP2C9 inh 56
CC(C)C(C(=O)Nc1sc2c(c1C#N)CCCCC2)N1C(=O)c2ccccc2C1=O (stereo not drawn)	CYP2C9 inh 63.6
Cc1ccc(NC(=O)Cn2cccc2)cc1Cl	CYP2C19 inh 52.3
COc1ccc(-n2cnnc2SCc2cnc(-c3ccccc3)s2)cc1	CYP2C19 inh 66.0
Cn1c(SCC(=O)c2ccccc2)nnc1-c1ccco1	none (no result: CYP2C19 inh, CYP2C19 activ, CYP2C9 activ, CYP2C9 inh)
C=CCn1c(-c2cccnc2Cl)nc2cc(Cl)c(Cl)cc21	CYP2C9 inh 57
COc1cccc(NC(=O)c2cccc(OC)c2OC)c1	CYP2C19 inh 81
CCCOc1ccc(C(=O)NNC(=S)NC(=O)c2cc(-c3ccc(Cl)cc3)nc3ccccc23)cc1	CYP2C9 inh 50
NCCc1nnc(SCc2ccccc2F)o1	none
O=C(/C=C\Nc1ccc2c(c1)OCO2)c1ccccn1	CYP2C19 inh 57
COCCNC(=O)c1cc2c(=O)n3cccc(C)c3nc2n(Cc2ccncc2)c1=N	CYP2C19 inh 51.0
CNCc1ccccc1Sc1ccc(OC)cc1	CYP2C19 inh 65
COC(=O)CSC1=C(C#N)C(c2ccc3c(c2)OCO3)C2=C(CCCC2=O)N1 (stereo not drawn)	CYP2C19 inh 74, CYP2C9 inh 86
CC(=O)NC(C1C(=O)CC(C)(C)CC1=O)(C(F)(F)F)C(F)(F)F	none (no result: sEH activator, sEH inhibitor)
O=C(NCc1cccc(Cl)c1)c1ccco1	CYP2C19 inh 57
CCOC(=O)c1cnc2c(C(F)(F)F)cccc2c1N1CCOCC1	CYP2C19 inh 68
